Source: PubChem (National Center for Advancing Translational Sciences (NCATS))
DRD3 antagonist: antagonists of human D3 dopamine receptor | D3R cells, DiscoveRx beta-arrestin luminescence, antagonist mode; active compounds read low | max response, negative = inhibition, % | actives 2.5% (n = 360,000); in the data active means max response below about -50%; inconclusive means no clear call, values can overlap the other calls; further: on the % scale 0 is the no-effect control and ±100 the full control effect
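Cells expressing the human receptor were seeded at 1500 cells/well, incubated overnight at 37 degrees C in 5% CO2, then exposed to library compounds with dopamine controls for 90 minutes at 37 degrees C before luminescent detection.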
D1 antag: antagonists of human D1 dopamine receptor; AID 504652; P21728; actives 3.2% (n = 360,000); HEK293 TREx D1 cells, calcium flux, dopamine EC80; active compounds read low; activity change, negative = inhibition, % at 10 µM; in the data active means activity change below about -30%; further: on the % scale 0 is the no-effect control and ±100 the full control effect
Target sequence (P21728 whole entry, looked up): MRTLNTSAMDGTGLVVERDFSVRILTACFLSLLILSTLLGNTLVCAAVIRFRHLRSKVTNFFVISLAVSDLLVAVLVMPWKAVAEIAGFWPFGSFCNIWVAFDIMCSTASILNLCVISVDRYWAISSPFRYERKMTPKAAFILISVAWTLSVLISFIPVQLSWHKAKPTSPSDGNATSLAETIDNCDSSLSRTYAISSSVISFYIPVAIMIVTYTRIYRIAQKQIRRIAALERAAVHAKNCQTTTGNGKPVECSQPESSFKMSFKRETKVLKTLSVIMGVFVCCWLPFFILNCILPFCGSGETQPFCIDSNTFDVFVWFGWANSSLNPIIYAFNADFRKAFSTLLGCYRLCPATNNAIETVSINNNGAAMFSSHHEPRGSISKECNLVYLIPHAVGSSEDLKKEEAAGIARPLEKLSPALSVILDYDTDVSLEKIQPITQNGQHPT
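Kinetic fluorescence of a calcium dye serves as the read-out. D1-expressing Hek293 Trex cells, induced overnight at 30 C, are exposed to compound for 180 s before an EC80 dopamine addition, then read 180 s further.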
D1 ag: human D1 receptor agonism; P21728; HEK293 T-REx D1 cells, calcium flux, agonist mode; activation, % at 2 µM; actives 1% (n = 360,000); in the data active means activation above about 30%; further: 0% is about no effect
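Agonism was scored from calcium flux recorded over 180 s (1 read/s) after pintool compound addition, following a 10-cycle baseline. Cells were inducible force-coupled HEK293 TREx D1, plated overnight at 30 C and loaded with no-wash calcium dye.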
ERG Ets-DNA blk: ERG Ets/DNA interaction inhibition. P11308. fluorescence polarization, His-ERG Ets domain / labelled DNA. Potency, µM (titrated, usually from 76.9 µM), for inactives: at the highest dose FP activity, negative = inhibition, usual class: inhibitors. actives 0.028% (n = 370,000). AID 624246; active means well fitted inhibition curve with a large enough effect in the polarisation, with a control signal flat; inconclusive means small, poorly fitted or top-dose-only effect, or effect the other way, or a change in a side signal; inactive means no such curve, though single readings can be large or run the other way; the % refers to the polarisation;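 further: polarization taken with two DNA probes labelled with fluorescein and Texas red; potency means the concentration at half of the fitted maximal effect; % of control where 0% means no effect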
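His-tagged ERG Ets domain (1 uM in the protein solution; 300mM KCl, 50mM Tris-HCl, 1mM EDTA, 1mM DTT, pH 7.5) received compound, then a probe mix of 5 nM fluorescein-DNA and 100nM Texas-615-DNA. Fluorescence polarization was read for both dyes.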
D1 potentiator: enhances dopamine response at the human D1 receptor | P21728 | HEK293 TREx D1 cells, calcium flux, dopamine EC20 potentiation | potentiation, % at 10 µM | actives 0.036% (n = 360,000); in the data active means potentiation above about 30%; further: 0% is about no effect
DRD3 agonist: activates the human D3 dopamine receptor; max activation, %; P35462; actives 0.58% (n = 410,000); D3R DiscoveRx beta-arrestin cells, luminescence, 90 min; in the data active means max activation above about 30%; further: 0% is about no effect
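Cells at 1500/well, incubated overnight, then treated with pinned compounds (dopamine as control) for 90 min at 37 degrees C. DiscoveRx reagent added for 30 - 60 minutes at room temperature; luminescence read.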
Numbers without * were called inactive; ? = inconclusive; . = not tested or not shown; ! = not active in a repeat. Compounds with a hit are over-represented: about 6.1% of the library has one in this group of screens.

SMILES	DRD3 antagonist	D1 antag	D1 ag	ERG Ets-DNA blk	D1 potentiator	DRD3 agonist
COc1ccc(-n2c(-c3ccccc3F)nc3c(cnn3-c3ccc(C)cc3)c2=O)cc1	.	-31.4*	5.7	-3.5%	-1.2	-10.1
COc1cc(/C=C/c2ccc3c([N+](=O)[O-])cccc3n2)ccc1OCC(=O)O	-7.7	-2.7	3.0	3.6%	-1.1	1.0
CC1(C)CC(=O)C2=C(C1)N1CCCCC1CC2=O (stereo not given)	1.0	4.8	-1.1	-2.3%	3.3	2.2
CCc1nc(SCC(=O)N2CCN(c3ccccc3)CC2)c2oc3ccccc3c2n1	13.1	1.0	2.6	-14.0%	-7.2	47.6*
CC1OC23CCCCC2C(C#N)(C(=N)O3)C1(C#N)C#N (stereo not given)	3.6	-43.3*	-1.0	-4.2%	-3.6	6.1
CCN(CC)CCNC(=O)C(=O)NCC(c1cccnc1)N1CCN(c2ccccc2)CC1 (stereo not given)	.	-9.8	2.2	9.1%	-0.2	7.7
Cc1cc(NC(=O)c2c(Cl)cnn2C)no1	-71.3*	-1.5	1.3	-4.7%	4.6	0.8
CCCCn1c(N)c(N(CC)C(=O)c2cccc(OC)c2)c(=O)[nH]c1=O	-2.1	-31.5*	1.4	-5.5%	-4.5	0.8
Cc1ccc(C)c(CN2CCC(CNC(=O)Nc3ccc(F)c(Cl)c3)CC2)c1	-66.2*	-8.5	20.5	3.4%	-4.9	-20.8
O=C(NCC1CCCO1)c1ccc(S(=O)(=O)Nc2ccccc2F)cc1 (stereo not given)	9.4	-37.6*	3.3	-2.2%	-3.8	11.4
CCCOC(=O)c1ccc(Nc2nc(C)cc(=O)[nH]2)cc1	-5.3	-19.8	2.7	3.8%	-7.5	-3.5
COc1ccc(/C(N)=N/OC(=O)CCCN2C(=O)c3ccccc3C2=O)cc1OC	-7.8	1.3	1.9	-12.7%	-1.1	40.6*
COc1ccccc1C(=O)Oc1ccc2c(c1)O/C(=C\c1ccncc1)C2=O	-29.6	33.0	35.8*	-1.4%	-3.5	-8.5
COC(=O)c1c(-c2ccsc2)sc2ccc(-c3cc(OC)c(OC)c(OC)c3)cc12	49.2	.	.	-1.2%	.	53.3*
COc1cccc(OC)c1OCCCCCCN1CCN(C)CC1	4.0	2.8	2.1	-0.4%	-5.8	0.8
CCc1nc2ccc(C(=O)NC3CCN(Cc4ccccc4)CC3)cn2c1N(C)Cc1ccc(N(C)C)cc1	-62.9*	.	.	.	.	-22.4
CNc1ccc(-c2nc(-c3ccccn3)no2)cc1[N+](=O)[O-]	.	-1.2	0.1	-2.3%	-0.6	-20.9
Cc1nc(C(F)(F)F)nc(Nc2ccc(N=Nc3ccccc3)cc2)c1C#N	-2.8	6.1	2.7	2.4%	-5.2	-1.0
CN(C)S(=O)(=O)c1ccc2c(c1)/C(=C/c1cc3c([nH]1)CCCC3)C(=O)N2	-86.3*	-27.6	171.2*	-16.6%	-0.1	-94.1
COc1cccc(C(=O)Nc2ccccc2OCc2cc(=O)n3ccccc3n2)c1	.	-33.8*	1.5	5.3%	-0.7	-12.2
CCCCn1c(N)c(N(CC)C(=O)C2CCN(C(=O)c3ccccc3C)CC2)c(=O)[nH]c1=O	2.4	15.7	1.4	11.2%	-4.5	0.4
O=c1ccc(-c2ccc(S(=O)(=O)NCC3CCN(Cc4ccccc4F)CC3)s2)n[nH]1	-2.1	-12.8	3.1	2.7%	-7.2	1.1
Cc1cccc(C)c1NS(=O)(=O)c1ccc(NC(=O)c2ccc(Cl)c([N+](=O)[O-])c2)cc1	-78.1*	-5.5	4.6	-6.5%	-6.0	5.5
CC(C)OCCCn1c(SC(C)C(=O)NCC2CCCO2)nc2cc(Cl)ccc2c1=O (stereo not given)	12.0	-0.4	0.8	9.8%	-7.0	3.3
Fc1ccccc1CNc1nc(-c2cccnc2)nc2ccccc12	1.2	-59.7*	0.8	3.8%	.	-5.9
SMILES	DRD3 antagonist	D1 antag	D1 ag	ERG Ets-DNA blk	D1 potentiator	DRD3 agonist
COc1ccc(CN2CCc3ccccc3C2)c(OC)c1OC	-74.6*	19.3	4.4	4.5%	4.7	-30.1
CCN(CC)CCNC(=O)c1ccc(NC(=O)c2ccc(C(=O)c3ccccc3)cc2)cc1	8.7	-37.8*	2.5	1.3%	-6.8	-14.7
O=C(NCc1ccccc1)c1nc2ccccc2s1	-4.1	-38.7*	2.6	-0.9%	-3.9	-4.6
Cc1nn(CCCC(=O)NCc2ccccc2)c(C)c1[N+](=O)[O-]	-10.9	-10.3	0.3	.	-4.3	-8.8
Cc1c(NS(=O)(=O)c2cc(Br)cc3c2N(C(=O)C2CC2)CC3)c(=O)n(-c2ccccc2)n1C	-26.4	6.1	1.8	-4.5%	-2.9	-3.8
NS(=O)(=O)c1ccc(CCNC(=O)COC(=O)CCc2ccccc2)cc1	19.8	-16.0	1.5	8.6%	-4.7	3.1
CC1CCC(=NNc2ccc(C(F)(F)F)cc2[N+](=O)[O-])CC1 (stereo not given)	0.0	7.5	4.4	-3.5%	0.6	-5.6
CN(C)S(=O)(=O)c1ccc(C(=O)OCC(=O)Nc2cccnc2Cl)cc1	6.8	-33.2*	7.9	6.2%	2.8	2.0
O=C(Nc1nc(-c2ccc(F)cc2)cs1)C1CCN(C(=O)c2ccc(F)cc2)CC1	13.8	-40.2*	9.7	-0.1%	-4.7	5.5
CC(C)(C)NC(=S)NNC(=O)c1ccc2ncccc2c1	-8.4	8.0	0.6	7.7%	0.2	-6.7
CC(C)CN(C(=O)COC(=O)c1cc(=O)[nH]c2ccccc12)c1c(N)n(Cc2ccccc2)c(=O)[nH]c1=O	13.1	.	.	0.6%	.	-4.8
N#Cc1ccc(-c2nc3ccc(Cl)cn3c2Cc2cccc(Cl)c2)cc1	12.8	.	.	.	.	-3.6
Cc1cc(NC(=O)Nc2ccc(Cl)c(Cl)c2)n(-c2ccccc2)n1	?	-44.3*	20.9	6.8%	-0.2	-33.6
O=C(O)c1ccc(/C=N/NC(=O)C(O)(c2ccccc2)c2ccccc2)cc1	4.3	-31.6*	8.7	-4.6%	0.0	1.4
Cc1ccc(S(=O)(=O)N2CCOCC2)cc1NC(=O)COC(=O)c1cccc(Cl)c1Cl	-28.3	.	.	10.0%	.	5.8
C#CCOCCOCCOCCNc1nc(N2CCN(C(=O)[C@H]([C@@H](C)O)n3cc(CCCCN)nn3)CC2)nc(N2CCN(C(=O)[C@H](CCCCN)n3cc(CC(C)O)nn3)CC2)n1 (stereo not given in full)	-52.4*	-9.0	1.7	-29.8%	-1.1	-11.0
CCCC(C)C1c2c(c(C)c(C)oc2=O)Oc2c(C)c(C)oc(=O)c21 (stereo not given)	6.0	.	.	-12.6%	.	9.6
CCC[C@H]1CN(c2ccccc2)C(=O)[C@@H]1CC(=O)Nc1ccc(OC)cc1	-3.8	.	.	.	.	-7.5
C=CC(=O)Nc1cccc(Oc2cc(Cl)nc3[nH]ccc23)c1	1.5	.	.	-6.8%	.	12.4
O=C(Nc1ccccc1)Nc1ccccc1C(=O)NCC1CC1	-12.1	-6.8	-0.3	7.3%	-1.5	-11.2
O=C(Nc1nccc(-c2cccs2)n1)c1ccccc1Cl	-23.5	-38.4*	-2.1	-3.5%	-3.5	-5.2
O=C(COC(=O)c1cccc(S(=O)(=O)N2CCc3ccccc3C2)c1)NCc1ccco1	-26.4	10.3	4.7	-3.7%	-0.7	-13.0
CSCC[C@H](NC(=O)Nc1ccc(C)cc1C)C(=O)O	?	145.8	10.0	-8.2%	-1.8	-2.9
